# Experimental data reported in PubChem BioAssay (EPA / NIEHS).
# The source made the active and inactive calls. The calls were made as follows: active = hit-call score of the fitted dose curve at least 0.9, where 1 is the maximum; inactive = score below 0.9.
# Read-out: adenosine kinase (ADK) gene, ADK (gene 132)
# Test: LTEA_HepaRG_ADK: Life Technologies and Expression Analysis (LTEA) Assay for adenosine kinase (ADK) gene using HepaRG (AID 2283471)
# Details: mRNA level, 48 h; actives raise or lower the signal
# Method: LTEA_HepaRG is a cell based, multiplexed-readout assay that uses HepaRG, a human liver cell line, with measurements taken at 48 hours after chemical dosing on a 96-well plate.LTEA_HepaRG_ADK is one of 102 assay component(s) measured in the LTEA HepaRG cell culture assay. It is a marker of Steatosis.Data from the assay component LTEA_HepaRG_ADK was analyzed into 1 endpoint. This assay endpoint, LTEA_HepaRG_ADK, was analyzed with bidirectional fitting relative to DMSO as the negative control and baseline of activity. Using a type of inducible reporter, measures of mRNA induction for gain or loss-of-signal activity can be used to understand regulation of transcription factor activity. To generalize the intended target to other relatable targets, this assay endpoint is annotated to the kinase intended target family, where the subfamily is steatosis.
# A total of 1060 chemcials from the ToxCast library were tested in eight-point concentration-response experiments. Cell culture and cytotoxicity assays were conducted at Thermo Fisher Scientific's Custom Services facility (Madison, WI). A single lot of human HepaRG cells (Thermo Fisher Scientific, Frederick, MD) was used for the cell culture experiments. 96-well format collagen type I coated plates of human HepaRG cells were prepared using established methods. Briefly, cryopreserved HepaRG cells were thawed, plated at a density of approximately 100,000 cells/well in HepaRG Thaw, Plate, and General Purpose media (HPRG770, Thermo Fisher Scientific), and incubated for 48 hours. 0.5% DMSO was selected as vehicle control to balance the requisite need of DMSO in HepaRG cultures to maintain differentiation (for example, baseline metabolism, proportions of hepatocytes vs. cholangiocytes), while enabling further hepatic receptor pathway activation (for example, PXR and CAR) in response to chemical exposure. 48 hours after plating, the culture medium was replaced with HepaRG Serum-Free Incudtion Media. Cells were exposed to each test chemical in duplicate and maintained in CO2 incubators for another 48 hours. Chemical plates were thawed to room temperature and 200x concentrations of treatment groups were prepared. 8-point conentration-reponse curves were made with the highest exposure at 100 uM, followed by half-log dilutions, all in 0.5% DMSO. Each test plate contained variouse controls, induction positive controls (1mM phenobarbital), cytotoxicity positive controls ([…] aflatoxin B1), vehicle controls (0.5% DMSO), and total lysis controls (0.5% DMSO). Cell morphology images were taken using an Essen IncuCyte FLR automated microscope, with six 96-well plates imaged in about 24 minutes. Images were captured and exported and JPEG files. Spent culture media was transfered to black-well plates for the LDH assay, and remaining media was sorted at -80 C for later use. Cells were treated with RLT buffer and frozen until shipped for gene expression analysis. Total RNA was isolated from the cell suspension in 75 uL of Buffer RLT (Qiagen, Germantown, MD 20874) by Quintiles/Expression Analysis (Durham, NC) using a custom isolation procedure. Total RNA from each plate well was transferred to a preamplification plate. Fluidigm's 96.96 Dynamic ArrayTM (Fluidigm, Amsterdam, the Netherlands) technology was used for gene expression analyses by quantitative reverse transcription polymerase chain reaction (qRT-PCR, performed by Quintiles/Expression Analysis, Durham, NC)89. Standard TaqManTM Assays (Applied Biosystems/ThermoFisher Scientific, Foster City, CA) were used to assess the expression of 93 genes selected based on their selectivity and sensitivity to important hepatic receptors known to be modulated by environmental chemicals; importance in human hepatocyte functionality; and hepatotoxicity. […]
Structure (SMILES),outcome,AC50
Cc1cn([C@H]2C[C@H](N=[N+]=[N-])[C@@H](CO)O2)c(=O)[nH]c1=O,inactive,–
OCCO,inactive,–
CO[C@H]1/C=C/O[C@@]2(C)Oc3c(C)c(O)c4c(O)c(c(/C=N/N5CCN(C)CC5)c(O)c4c3C2=O)NC(=O)/C(C)=C\C=C\[C@H](C)[C@H](O)[C@@H](C)[C@@H](O)[C@@H](C)[C@H](OC(C)=O)[C@@H]1C,inactive,–
OC12N=C(c3ccccc3)SC1Cc1cc(Cl)ccc12 (stereo not given),inactive,–
C[C@]12CC[C@@H]3c4ccc(O)cc4CC[C@H]3[C@@H]1CC[C@H]2O,inactive,–
Cc1ccc(C(C)C)cc1,inactive,–
Cc1cc(F)ccc1-c1cc(N2CC[C@@H](O)[C@H]2CO)ncc1N(C)C(=O)C(C)(C)c1cc(C(F)(F)F)cc(C(F)(F)F)c1,inactive,–
CN(C)c1ccc(C(=C2C=CC(=[N+](C)C)C=C2)c2ccc(N(C)C)cc2)cc1,–,20.7 µM (active)
O=C(O)c1ccccc1C(=O)OCc1ccccc1,inactive,–
O=C(OCCCCCCOC(=O)c1ccccc1)c1ccccc1,inactive,–
O=C(O)Cn1c(=O)n(Cc2ccc(Br)cc2F)c(=O)c2ccc(Cl)cc21,inactive,–
CC(C)(c1cc(Br)c(O)c(Br)c1)c1cc(Br)c(O)c(Br)c1,–,92.5 µM (active)
CN1C(=O)N(c2ccccc2Br)Cc2cnc(Nc3ccc4c(c3)OCC(CO)O4)nc21 (stereo not given),–,88.9 µM (active)
COc1cccc([C@H](O)C2CCN(CCc3ccc(F)cc3)CC2)c1OC,inactive,–
Cc1ccc2oc(CN(Cc3ccccc3)C(=O)Nc3c(F)cc(F)cc3F)c(-c3ccc(Cl)cc3)c2c1,inactive,–
CCCCCCCC[Si](OCC)(OCC)OCC,inactive,–
CC(C)(C)c1cc(/C=C2\SC(N)=NC2=O)cc(C(C)(C)C)c1O,–,23.5 µM (active)
O=C(O)Cc1cc(I)c(Oc2ccc(O)c(I)c2)c(I)c1,inactive,–
COc1ccc2cc(S(=O)(=O)N[C@H](CC(=O)N[C@H](Cc3ccc(CN4[C@H](C)CCC[C@@H]4C)cc3)C(=O)N(C)C(C)C)c3ccc4c(c3)OCO4)ccc2c1,–,13.3 µM (active)
CCCCCc1ccc(N)cc1,inactive,–

Structure (SMILES),outcome,AC50
NCc1cccc(C2CCN(C(=O)c3ccc(C#Cc4ccccc4F)o3)CC2)c1,inactive,–
Oc1ccccc1,inactive,–
O=CCCCC=O,inactive,–
Cc1ncc(CO)c(CO)c1O,inactive,–
O=C1O[C@H]([C@@H](O)CO)C(O)=C1O,inactive,–
CCCCCCCCCCCC[N+](C)(C)C,inactive,–
CN1C(=O)CC[C@H]1c1cccnc1,inactive,–
O=c1[nH]sc2ccccc12,inactive,–
CCCCOC(=O)CC(CC(=O)OCCCC)(OC(C)=O)C(=O)OCCCC,inactive,–
CC(C)(C)c1csc(-c2cc3cc(OCc4ccccc4CC(=O)O)ccc3o2)n1,–,73.1 µM (active)
COc1cc(C(=O)NC2CCN(C)CC2)ccc1Nc1ncc2c(n1)N(C1CCCC1)CC(F)(F)C(=O)N2C,inactive,–
CCOC(=O)O[C@H](C)OC(=O)c1ccc2c(c1)cc(C(=O)NC1CCN(C(C)C)CC1)n2Cc1cc(-c2ccc(Cl)s2)on1,inactive,–
O=C=NCCCCCCN=C=O,inactive,–
CCN(Cc1cccnc1)C(=O)c1cccc(Cl)c1[C@]1(C)C(=O)N(Cc2ccc(OC)cc2OC)c2ccc(Cl)cc21,inactive,–
CC(=O)N1CCN(c2ccc(OC[C@H]3CO[C@](Cn4ccnc4)(c4ccc(Cl)cc4Cl)O3)cc2)CC1,–,65 µM (active)
CCCCCCCCOc1ccc(C(=O)c2ccccc2)c(O)c1,inactive,–
NC(=O)c1nc(-c2cccc(-c3cc(F)ccc3OCC(F)(F)C(F)(F)F)c2)n[nH]1,–,92.8 µM (active)
O=C1CCC(C2CCCCC2)CC1,inactive,–
Cc1occc1C(=O)Nc1ccc(C(=O)N2CCC(F)(F)/C(=C\C(=O)N3CCC(N4CCCCC4)CC3)c3ccccc32)cc1,inactive,–
CC(O)CC(C)(C)O (stereo not given),inactive,–
